Out of some 48,000 compounds screened, about 13,000 (27%) showed an effect of 50% or more. Some of the results follow.

The test concerns Wolbachia pipientis. Nature of the test: Anti-Wolbachia Cell-Based Screen. It counts as functional. On the set-up: scale not given: in the data most compounds retested in dose-response had high values. Particulars: 5 µM.
In the case of `Cc1ccc(C(=O)NC(CN2CCCC2=O)c2ccccc2)c(=O)[nH]1` (configuration not stated), the “Percent Effect” value is on record as -15.69%.
`COc1cccc2c1OCC(NCCCOc1cccnc1)C2` (configuration not stated): the “Percent Effect” value was found to be 86.98%.
Under `COCCOc1ccc(NC(=O)C2CC(=O)N(C)C2)cn1` (configuration not stated) stands -11.2%.
As to `CC(C)Oc1cccc(C(=O)C2CCCN(C(=O)c3ccoc3)C2)c1` (configuration not stated), the “Percent Effect” value is 9.263%.
As for `NC(=O)C1CCN(C(=O)c2ccccc2OCc2ccncc2)CC1`, the “Percent Effect” value is recorded as -0.6716%.
Next, `c1csc(CN2CCc3nc(N4CCOCC4)nc(NC4CC4)c3C2)n1`: -41.6%; `COCCN1CCC2(CC1)CC(N1CCOCC1)c1cc(C)ccc12.O=C(O)C(F)(F)F.O=C(O)C(F)(F)F` (configuration not stated): -13.01%.
Take `CC(C)NC(=O)N1CC(=O)c2sc(Nc3ccc(C#N)cc3)nc2C1`: the “Percent Effect” value turned out to be 104.4%.
For `COC(C)(C)Cn1ccnc1-c1cccc(C(C)N(C)C)c1` (configuration not stated), the “Percent Effect” value is listed as 3.994%.
On to `CCN(CC)S(=O)(=O)c1cccc(C(=O)N(C)Cc2ccsc2)c1`, for which the “Percent Effect” value stood at 98.21%.
Next, `CCc1sc(C(=O)Nc2cnn(CCN(C)C)c2)cc1C`: 11.53%; `CN1CC(Oc2ccccc2)=NC(SCC(=O)c2ccccc2)=N1`: 31.32%; `Cc1cccc(Cn2ccc(NS(C)(=O)=O)n2)c1`: -2.498%.
Under `c1cc(CN2CCc3c(CN4CCCC4)n[nH]c3C2)ccn1` stands -1.373%; under `O=C1CO[C@H]2CN(S(=O)(=O)c3ccccc3)C[C@H]2N1CC1CCCCC1`, -1.242%; under `Cc1ccc2[nH]c(-c3cn(C4CCNCC4)nn3)nc2c1C`, 9.5%.
Under `CCCOc1ccccc1C(N)CC(C)C` (configuration not stated) stands -0.2003%; under `Cc1cc(C)c(C(=O)N2CCOC(c3cccs3)C2)c(=O)[nH]1` (configuration not stated), -5.418%.
For `O=C(NCCn1ccnc1)N1CCN(Cc2cccnc2)CC1`, the “Percent Effect” value was found to be 109.3%.
Next, `COc1cc(C)c(CNC(C)c2csc(C3CC3)n2)cc1OC` (configuration not stated): 30.24%; `C[C@@H](CO)Nc1nccc(-c2cnc3sc(Cl)cn3c2=O)n1`: 101.5%; `Cc1cc(Cc2ccccc2)cc(C2CCCNC2)n1` (configuration not stated): 107.8%.
`CNC(=O)Cc1ccccc1NC(=O)N[C@H]1c2ccccc2C[C@H]1O`: the “Percent Effect” value is listed as 73.79%.
Next, `CSc1ccc(CN(C(=O)c2cc(=O)[nH]c(=O)[nH]2)C2CC2)cc1`: 1.499%; `Cc1ccc(-c2ccnc(NC(C)c3n[nH]c(=O)[nH]3)n2)c(C)n1` (configuration not stated): 6.558%; `CNc1cncc(C2CCCN2C(=O)CCn2ccnc2)n1` (configuration not stated): 78.35%.
In the case of `CC(C)C1C(=O)NCCN1C(=O)CCCc1nc(C(C)(C)C)no1` (configuration not stated), the “Percent Effect” value is -23.49%.
As for `O=C([C@@H]1Cc2[nH]cnc2CN1C(=O)NC1CCCCC1)N1CCCC1`, the “Percent Effect” value worked out at 6.906%.
Next, `CCN(C)CC(=O)N1CCN(Cc2ccccc2)[C@@H]2CS(=O)(=O)C[C@@H]21`: -19.14%.
As for `N#Cc1cc(F)ccc1NCC1CCN(S(=O)(=O)C(F)F)CC1`, the “Percent Effect” value is -12.01%.
`Cc1ccc(F)c(NC(=O)CCC(=O)N(C)Cc2cc(C3CC3)[nH]n2)c1`: the “Percent Effect” value turned out to be -39.88%.
Under `CCCNC(=O)NC(=O)CNC(C)(C)c1ccc2c(c1)OCCO2` stands 109.8%; under `Cc1nc(CN2C[C@@H](NC(=O)C3CCC3)[C@H]3COC[C@H]32)cs1.O=C(O)C(F)(F)F`, -15.38%.
Under `CC(C)CNC(=O)c1cc(C2CC2)nc2c1c(C1CCCN1)nn2C` (configuration not stated) stands 129.8%.
`CN(CC(=O)N1CCN(c2ccccc2F)CC1)c1cnccn1`: the “Percent Effect” value is 4.093%.
Under `Cc1ccc(C(=O)N2CCC3(CCC(C(=O)NCC4CC4)O3)CC2)o1` (configuration not stated) stands 101.4%.
`Cc1ccsc1C(=O)NCCCn1nc2ccccn2c1=O`: the “Percent Effect” value is -12.31%.
Next, `CCCC(O)CN1CC(C)(C)CN(C(=O)c2ccccc2)CC1=O` (configuration not stated): 122.4%.
Next, `O=C(O)C(F)(F)F.O=C1CC[C@@H]2[C@@H](CCN2C(=O)c2ccsc2)N1Cc1ccncc1`: -34.69%; `O=C(O)C1(Cc2cccc(-c3ccc(F)cc3)c2)CCOCC1`: 105.2%; `CCNc1ccnc(N2CCN(Cc3ncccc3C)CC2)n1`: 0.1311%.
Under `CNC(=O)C(C)CNC(=O)c1coc(COc2cccc(F)c2F)n1` (configuration not stated) stands -14.56%.
On to `COc1cccc(N2CCN(C(=O)C(OC)c3ccccc3)CC2=O)c1` (configuration not stated), for which the “Percent Effect” value is 13.04%.
Under `Cc1nnc2n1CCN(Cc1csc(COc3ccccc3)n1)C2` stands 109.3%.
For the compound `CN(C)CCN1CCc2c(nnn2C)C1COCc1ccccc1.O=C(O)C(F)(F)F.O=C(O)C(F)(F)F` (configuration not stated), the “Percent Effect” value was 6.935%.
Consider `CC(C)N1CC(NC(=O)c2ccc(Cl)s2)CC1=O` (configuration not stated), for which the “Percent Effect” value came out at 98.39%.
Under `CCCNC(=O)N1CCCC2(CCC(=O)N(CCc3c[nH]cn3)C2)C1` (configuration not stated) stands 12.8%; under `CCCN(CC1CC1)C(=O)Nc1ccc(N2CCSCC2)cc1C`, -17.78%.
Next, `O=S(=O)(c1ccccc1)N1C[C@@H]2COC[C@]2(COCC2CC2)C1`: 4.427%.
Under `Cc1nc(C2CCNCC2)cc(N2CCOc3ccccc3C2)n1` stands -3.992%.
As for `CN(C)C(=O)c1cnn2c1OCCC2`, the “Percent Effect” value is 85.82%.
In the case of `Cc1ccccc1C1CN(c2cnn(C)c(=O)c2Cl)CCO1` (configuration not stated), the “Percent Effect” value is 91.27%.
For `Fc1cnc(N2CC[C@@H]3CN(Cc4ccncc4)CCO[C@@H]3C2)nc1.O=C(O)C(F)(F)F.O=C(O)C(F)(F)F.O=C(O)C(F)(F)F`, the “Percent Effect” value turned out to be -11.92%.
As for `CCCC(NC(=O)c1ccccn1)c1nnc2ccccn12` (configuration not stated), the “Percent Effect” value came to 4.889%.
Next, `Cc1nc(C(=O)N2CCC(Nc3cccnn3)CC2)cs1`: -1.209%; `CS(=O)(=O)N[C@@H]1COC[C@@H]2CN(Cc3ccoc3)C[C@@H]21`: 104.1%.
As to `CCc1ncc(CNC2CC(=O)N(CCc3cccc(Cl)c3)C2)cn1` (configuration not stated), the “Percent Effect” value is -5.676%.
Under `Cc1ccc(F)c(CNc2ccn(CCC(N)=O)n2)c1` stands -13.86%; under `COCC(=O)N1CCC2(CC1)CC(OC)c1ccc(F)cc12` (configuration not stated), -1.265%; under `O=S(=O)(NCCSc1nccn1C1CC1)c1ccccc1`, 5.63%.
In the case of `Cc1cnn(CC2CCCN2C(=O)c2cnc3n[nH]c(C)c3c2)c1` (configuration not stated), the “Percent Effect” value amounted to 1.676%.
For `CCCN1CCC(Cc2noc(-c3ncccc3C)n2)CC1`, the “Percent Effect” value was determined as 80.84%.
On to `CN(C)Cc1nnc(C2CCCN(Cc3ccc(Cl)s3)C2)n1C` (configuration not stated), for which the “Percent Effect” value is given as -1.038%.
Under `CCN1CCCC1CNCc1cc2ccccc2[nH]c1=O` (configuration not stated) stands 105.7%; under `CN(CC1CC1)C(=O)CN(Cc1cccc(O)c1)C1CCC(O)CC1` (configuration not stated), -10.37%; under `Cc1nc(C)n(CC2CCCN(CCCc3ccccc3)C2)n1` (configuration not stated), 82.12%.
Under `CC(C)C1CCCN1C(=O)c1ccc(-n2ncc(C#N)c2N)cc1` (configuration not stated) stands -2.457%; under `O=C(CCNS(=O)(=O)c1cccnc1)N1CCOC(c2ccccc2)C1` (configuration not stated), -17.46%; under `O=C(c1ccc(OCC2CC2)nc1)N1CCCC(n2ccnc2)C1` (configuration not stated), -1.875%.
`O=C(CCN1CCCC1C1CCCCC1)N1CCc2sccc2C1` (configuration not stated): the “Percent Effect” value was 3.149%.
Next, `Cc1nc2n(n1)CC(NCCc1cccs1)CC2` (configuration not stated): 7.216%; `O=C(c1ccc[nH]1)N1CCOC2(COCCN(c3cncnc3)C2)C1` (configuration not stated): -9.951%.
Under `CCc1nnsc1C(=O)N1CCN(CC(O)CC)CC1` (configuration not stated) stands -1.027%; under `COc1cccc(Nc2nc(C3CCCNC3)c3ccccn23)c1.Cl` (configuration not stated), 104.7%.
Under `Cc1cnc(CN(Cc2ccccc2)CC(O)c2cccs2)cn1` (configuration not stated) stands -0.3476%; under `CCN(CC)S(=O)(=O)N(CC)Cc1ccc2c(c1)OCCO2`, 92.18%; under `Cc1ccc(C)c(CC(=O)NC2CCS(=O)(=O)CC2)c1`, -1.123%.
In the case of `CCC(CC)Cn1ncc(N2CCOCC2)cc1=O`, the “Percent Effect” value is recorded as 7.831%.
Under `Cc1cc(C(=O)NC2CCc3nc(C)cn3C2)[nH]n1` (configuration not stated) stands -4.172%; under `CC(C)(C)n1ncc(NCC(O)c2ccc(F)c(F)c2)c(Cl)c1=O` (configuration not stated), 100.9%.
Next, `CCc1ccc(C(C)NC(=O)CN(C)Cc2ccc(C)o2)cc1` (configuration not stated): 6.981%.
As for `CCC(=O)N1CCC(O)(c2ncc(OC)nc2OC)CC1`, the “Percent Effect” value was -0.9107%.
As to `Cc1cccc(N2CCN(CCC(=O)NCc3ccc(C)s3)CC2)c1`, the “Percent Effect” value stood at 3.46%.
Next, `CN1CCN2C[C@@H](NC(=O)c3nc4ccccc4[nH]3)C[C@H]2C1`: 10.91%.
Under `CNS(=O)(=O)CCNC(=O)c1coc(COc2ccc(F)cc2)n1` stands -18.85%; under `Cc1nc(CN2CCC3(CCCN(Cc4ccncc4)C3)C2=O)cs1.O=C(O)C(F)(F)F.O=C(O)C(F)(F)F.O=C(O)C(F)(F)F` (configuration not stated), 97.27%.
As for `O=C(Nc1ccc(-c2csnn2)cc1)N1CCN2CCCCC2C1` (configuration not stated), the “Percent Effect” value is recorded as 5.858%.
Under `CCCN1C[C@H]2CC[C@@H]1CN(c1nnc(C(C)C)s1)C2` stands 100.1%; under `Cn1ccnc1CN1CCOC[C@H]1c1nc(C(C)(C)C)co1`, -3.783%; under `Cn1ncnc1-c1ccnc(NCc2ccccn2)n1`, -1.94%.
Next, `OC1CCN(c2ccc(CNc3nc4ccccc4o3)cc2F)CC1`: -1.066%; `CC(C)c1cc(N2CCC(N(C)C)C2)n2nccc2n1` (configuration not stated): 10.32%; `CC(C)S(=O)(=O)NCC1CCCN(C(=O)c2ccc3c(c2)OCCO3)C1` (configuration not stated): -10.13%.
Next, `Cc1nc(CNCc2c(C)nn(C)c2N2CCOCC2)cs1`: -13.32%; `CN(C)C(=O)CN1CCN(C(=O)c2cnn(-c3ccccc3Cl)c2)CC1`: 104.8%.
Consider `Cc1cccc(-n2nc(CC(C)C)nc2CCn2ccc(=O)[nH]c2=O)c1`, for which the “Percent Effect” value is listed as 22.44%.
For the compound `Cc1nc(CNC(=O)NCCC2=CCCC2)oc1C`, the “Percent Effect” value is -10.48%.
As for `CS(=O)(=O)N1CCN(c2ccc(Nc3ccccn3)nn2)CC1`, the “Percent Effect” value stood at 2.595%.
Regarding `CCC(CC)C(=O)N1CCC2(C1)CN(c1ccccc1)C(=O)CN2C.O=C(O)C(F)(F)F` (configuration not stated), the “Percent Effect” value was -2.96%.
Regarding `CC(C)n1[nH]c(=O)c2c1NC(=O)CC2c1cccnc1` (configuration not stated), the “Percent Effect” value stood at 10.81%.
As to `CCc1nnc(CNC(=O)CCN2CCN(c3cccc(C)c3)CC2)s1`, the “Percent Effect” value is listed as 7.202%.
For the compound `Cc1nc(CN(C)C2CCN(Cc3nc4c(F)cccc4[nH]3)C2)no1` (configuration not stated), the “Percent Effect” value is listed as 95.7%.

(Values after ChEMBL document CHEMBL3988442, “University of Dundee, Small-Polar-MMV Screening Library” (2021).)
